High-throughput results from PubChem.
Pf growth 96h: P. falciparum growth inhibition at 96 hours; P. falciparum luciferase reporter growth, 96 h; Potency, µM (titrated, usually from 28.7 µM), inactives show at the highest dose activity change, negative = inhibition, actives largely listed as inhibitors; 320,000 compounds, 6.9% hits; AID 504834; further: potency means the concentration at half of the fitted maximal effect; on the % scale 0 is the no-effect control and ±100 the full control effect
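Two parasite generations (96 h, 37 C, 5% CO2) of compound exposure in infected erythrocytes (0.05% parasitemia, 2% hematocrit). Luciferase-reporter P. falciparum; decreased luminescence indicates inhibited growth, aimed at apicoplast-acting delayed death.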
Cycloheximide cs: counter-screen hit for Shiga toxin inhibitors, cycloheximide; max response, %; AID 2314; cell reporter, cycloheximide protein synthesis inhibition counterscreen; 300,000 compounds, 12% hits; in the data active means max response mostly above about 13%, no sharp cut-off; inactive means mostly below about 14%; further: read at 38.3 µM for the half of the compounds with a filed dose; 0% is about no effect
AMA1 RON2 block: AMA1-RON2 (P. falciparum) interaction inhibition | AlphaScreen AMA1-biotinylated RON2 peptide binding | Potency, µM (titrated, usually from 58.2 µM), without a hit: at the highest dose activity change, negative = inhibition, hits mostly inhibitors | 360,000 compounds, 0.2% hits | AID 720542;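 further: potency means the concentration at half of the fitted maximal effect; 0% = vehicle wells and -100% = peptide control; nearly all actives have a fitted effect of over 45% in size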
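AMA1 (3D7) with his tag at 25 nM final met compounds first, then biotinylated RON2 peptide at 25 nM; detection used donor plus acceptor beads, 10 µg/mL apiece, read by AlphaScreen after 30 min at room temperature.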
SARS PLP yeast: inhibitors of SARS-CoV papain-like protease in yeast. S. cerevisiae expressing SARS-CoV PLpro, growth rescue. Potency, µM (titrated, usually from 32.9 µM), inactives show at the highest dose activity, positive = growth rescue, most hits filed as activators. 330,000 compounds, 0.19% hits; calls by dose curve; further: potency means the concentration at half of the fitted maximal effect; 0% is about no effect; nearly all actives have a fitted effect of over 55% in size
Shiga toxin inh: Shiga toxin inhibition. Vero cells, Shiga toxin protein synthesis inhibition reporter. inhibition, % at 38.7 µM. 290,000 compounds, 9.2% hits. AID 2315; in the data active means inhibition mostly above about 28%, no sharp cut-off; inactive means mostly below about 43%; further: 0% is about no effect
Pf growth 48h: P. falciparum growth inhibition at 48 hours (one generation). P. falciparum luciferase growth in erythrocytes, 48 h. Potency, µM (top dose mostly 28.7 µM), for inactives: at the highest dose activity change, negative = inhibition, hits mostly inhibitors. 310,000 compounds, 5.9% hits. AID 504832; further: potency means the concentration at half of the fitted maximal effect; on the % scale 0 is the no-effect control and ±100 the full control effect
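Cell-based growth assay: transgenic P. falciparum expressing firefly luciferase, cultured in red cells within RPMI 1640 containing 0.5% w/v Albumax, 24 mM bicarbonate and gentamycin. A drop in luciferase activity indicates inhibition.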
* = called active by the depositor; i = inactive; ? = inconclusive; . = not tested or not shown; [ ] = remark or other dose. Shown are actives, neighbours in structure and some others; about 19% of the full set was active somewhere. Unless noted, the call rests on the fitted dose curve; in most records, active means well fitted curve in the direction sought with a large enough effect; inconclusive means small, poorly fitted or top-dose-only effect, or another doubt; inactive means no such curve, though single readings can be large; an effect the other way counts as inactive or inconclusive.

SMILES	Pf growth 96h	Cycloheximide cs	AMA1 RON2 block	SARS PLP yeast	Shiga toxin inh	Pf growth 48h
CC(C)OC(=O)N(C)C[C@@H]1OCc2cn(nn2)CCCC(=O)N([C@H](C)CO)C[C@H]1C	.	.	20%	.	.	.
COc1cc(/C=C(\C#N)c2ccccn2)ccc1OCC(=O)Nc1ccc(Br)cc1	19%	1	1%	-1%	8	-3%
Cc1ccc(C2C(C=Nc3c(C)n(C)n(-c4ccccc4)c3=O)=C(c3ccccc3)Oc3ccccc32)cc1 (centres undefined)	4.1µM*	-2	-15%	-11%	-10	8.3µM*
O=C1c2ccccc2S(=O)(=O)N1Cc1cc(=O)n2ccsc2n1	13µM*	-3	-10%	?	-2	?
N#Cc1ccsc1NC(=O)C1CCN(C(=O)c2ccc(Cl)cc2)CC1	-14%	.	-12%	-6%	.	-7%
CC(C(=O)Nc1sc2c(c1C(=O)NCC1CCCO1)CCC2)N1C(=O)c2ccccc2C1=O (centres undefined)	7%	1	-8%	19%	11	3%
Cc1ccc(N2C(=O)c3ccccc3NC2c2ccccc2O)cc1 (centres undefined)	17%	36*	-5%	0%	79*	.
COc1ccc(-c2cc([C@H]3[C@H]4C=CC[C@@H](C)[C@@H]4C(=O)N3Cc3ccccc3)ccc2F)cc1OC	?	22*	-20%	0%	61*	?
O=C(CN1CCN(C(c2ccccc2)c2ccccc2)CC1)NC(=O)NCc1ccco1	10µM*	-4	-6%	-8%	21	9.3µM*
CC(C)(C)OC(=O)N1CCC2(CC1)Oc1ccc(Cl)cc1C(=O)C21CC(c2ccc(Cl)cc2)=NO1 (centres undefined)	.	.	-8%	.	.	.
CC1(C)CC(=O)c2ccc(OCc3ccc([N+](=O)[O-])cc3)cc2O1	252%	40*	-19%	0%	84*	228%
C[C@H](CO)N1C[C@H](C)[C@@H](CN(C)Cc2ccc3c(c2)OCO3)Oc2ccc(NS(C)(=O)=O)cc2C1=O	.	.	7%	-2%	.	.
COc1ccc(OCCCc2c(C)n[nH]c2C)cc1	9.3µM*	5	-3%	16%	8	.
Cc1csc(NC(=O)/C=C/c2ccc3c(c2)OCO3)n1	23%	74*	14%	10%	91*	161%
Cc1ccc(-c2cc(-c3ccc(C)cc3)[n+](-c3ccc(C(=O)O)cc3)c(-c3ccc(C)cc3)c2)cc1	?	.	14%	4%	.	.
Cc1nnc(N/N=C/c2c(O)n(-c3cccc(C(F)(F)F)c3)c(=O)c3ccccc23)[nH]c1=O	?	1	.	-1%	-10	6.6µM*
Cc1ccccc1NC(=O)Cc1nc(COC(=O)c2ccc([N+](=O)[O-])cc2)cs1	26%	.	19%	3%	.	18%
Cc1nc2c3ccccc3nc(NNC(=O)CCC(=O)NCCN3CCN(c4ccccc4)CC3)n2n1	?	-1	32%	-10%	-5	14%
N#Cc1c(-c2ccccc2)ccn(Cc2ccccc2Cl)c1=O	15µM*	-3	-7%	-2%	-13	?
Clc1cccc(Cl)c1NC1=NCCN1	12µM*	1	.	9%	2	-14%
CC(=O)N1c2ccc(S(=O)(=O)N3c4ccccc4CC3C)cc2CC1C (centres undefined)	25%	5	-10%	1%	-9	?
NC(=O)N/N=C/c1cn(-c2ccccc2)nc1-c1cccs1	?	36*	?	-2%	51*	?
O=[N+]([O-])c1ccc(N2CCN(c3cccc(Cl)c3)CC2)cn1	-24%	9	-8%	2%	4	0%
CCOc1cc2c(cc1OCC)-n1cccc1C(c1ccccc1O)NC2 (centres undefined)	6%	4	-18%	-1%	-11	8.3µM*
Nc1ccccc1S(=O)(=O)C(F)F	16%	-1	-2%	-4%	-7	21%
SMILES	Pf growth 96h	Cycloheximide cs	AMA1 RON2 block	SARS PLP yeast	Shiga toxin inh	Pf growth 48h
CC(C)Nc1nc(NC2CCCC2)nc(N2CCOCC2)n1	5.2µM*	.	1%	0%	.	?
CN(C)CCNc1cnn(-c2ccccc2)c(=O)c1Cl	39%	17*	8%	1%	55	15%
COc1ccccc1C1CCN(c2ccc(CO)cc2[N+](=O)[O-])CC1	4%	14*	?	-4%	18	125%
Cc1cccc(-c2nc3c(c(SCC(N)=O)n2)CCCC3)c1	20%	0	3%	-3%	8	-12%
Cc1ccc(-c2cnc(NC(=O)c3cccc(Br)c3)s2)c(C)c1	8%	-2	-18%	5%	13	?
CCCOC(=O)C1=C(C)NC2=C(C(=O)CCC2)C1c1cccs1 (centres undefined)	?	-2	0%	1%	20	-13%
COc1ccc(/C=N/N=C/c2ccc(OC)c(O)c2)cc1O	7%	36*	0%	2%	55	?
Cc1onc(-c2c(Cl)cccc2Cl)c1NC(=O)NNc1ccccn1	2%	29*	-4%	1%	9	-12%
Cc1cc(NC(=O)COC(=O)c2c(C)nn(Cc3ccccc3Cl)c2Cl)no1	35%	1	5%	9%	-10	-7%
CC(=O)Nc1ccc(NC(=O)c2c(C)nn(Cc3ccccc3)c2Cl)cc1	-28%	-3	14%	2%	5	6%
N#CC1(NC(=O)CN2CCN(S(=O)(=O)c3ccccc3F)CC2)CCCC1	11%	-1	-2%	0%	-12	13%
Cc1cnc(CNC(=O)C2(C)CCCN2CC(C)C)cn1 (centres undefined)	.	.	105%	.	.	.
Cc1ccc(S(=O)(=O)NCc2ccc(C(=O)NC3CCCCC3)cc2)cc1	?	-10	-3%	-4%	-6	-4%
Cc1cc(C)cc(-n2ncc3c2CCCC3NC(=O)CN2CCCCC2=O)c1 (centres undefined)	.	.	1%	.	.	.
C[C@H](NC(N)=O)C(=O)Nc1ccc(OCc2ccccc2)cc1	i	59*	-4%	0%	66	385%
O=C(CCCc1nc(-c2ccccc2Cl)no1)NC1CCCCC1	-3%	-3	-4%	1%	-3	6%
COc1cc(OC)cc(-c2nc(-c3ccccc3)no2)c1	.	17*	12%	-2%	55	148%
O=C(CSc1nnc(NC2CC2)s1)NN1C(=O)NC2(CCCCC2)C1=O	-21%	.	27%	0%	.	-17%
O=C(O)/C=C/c1ccc(OCc2cccc(F)c2)cc1	-26%	-4	11%	-4%	17	14%
CC(C)c1onc(C(=O)N2CCN(c3ccc(F)cc3)CC2)c1[N+](=O)[O-]	?	-2	-18%	-3%	-1	?
N#Cc1ccccc1OCCCN1CCC(C(O)(c2ccccc2)c2ccccc2)CC1	.	.	-3%	.	.	.
